# Source: PubChem BioAssay
# Unmarked numbers belong to inactive results. For some of these results: Measured potencies and affinities stand elsewhere. Calls of active or inactive are those of the source. Unless noted, no rule for the calls is given here.
# Key:
# [1] = antimalarial activity against Dd2 strain (AID 2302;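 active = growth inhibition above 50% at the single 2 µM test dose, taken to imply half-maximal potency below 2 µM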;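 also: 0% = DMSO untreated growth and 100% = chloroquine plus artemisinin killed control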); details: P. falciparum Dd2 in RBCs, LDH growth readout, 72 h; at 2 µM; active compounds read high
# [2] = human hepatoma cell viability loss – ATP luminescence, cytotoxicity control for P. falciparum antimalarial project, primary screen (AID 2303;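 active = inhibition above 50%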;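 also: 0% = DMSO wells and 100% = digitonin-killed cells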); details: HepG2 viability, 24-48 h, at 10 µM, active compounds read high
# [3] = target: L-lactate dehydrogenase (Plasmodium falciparum (isolate CDC / Honduras)) (UniProt Q27743); experiment: PfLDH activity inhibition – cell lysate, 3D7 strain, counter-screen for P. falciparum growth inhibition project (AID 2304);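 also: 0% = vehicle and 100% = reference inhibitor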; details: P. falciparum 3D7 crude extract, LDH APAD/NBT absorbance; at 2 µM; active compounds read high
# [4] = inhibition of 3D7 malaria parasite growth – strain 3D7 (AID 2306);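 also: 0% = DMSO wells and 100% = chloroquine plus artemisinin control wells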; details: P. falciparum 3D7 erythrocytic growth, LDH absorbance, 72 h; at 2 µM; active compounds read high
# [5] = target: Calcium-dependent protein kinase 1 (Plasmodium falciparum (isolate 3D7)) (UniProt P62344); experiment: PfCDPK1 kinase inhibitors, biochemical, TCAMS library (AID 1159585; cut-off not given, nearly all actives have IC50 up to about 0.98 µM;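 also: inhibitors leave more ATP so luminescence rises with inhibition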); details: recombinant PfCDPK1, Kinase-Glo ATP depletion luminescence
# [6] = target: Plasmodium falciparum protein kinase 6 (PK6, PF3D7_1337100) (UniProt Q8IDW1); experiment: PfPK6 kinase inhibitors, biochemical, TCAMS library (AID 1159586); details: recombinant PfPK6, Kinase-Glo ATP depletion luminescence
# [7] = target: Protein kinase 7 (PK7), Plasmodium falciparum 3D7 (PF3D7_0213400) (UniProt Q7YTF7); experiment: inhibition of Plasmodium PK7 catalytic activity – biochemical, TCAMS antimalarial set, Kinase-Glo luminescence (AID 1159587); details: recombinant PfPK7, Kinase-Glo ATP depletion luminescence
# [8] = target: Calcium-dependent protein kinase 4 (Plasmodium falciparum (isolate 3D7)) (UniProt Q8IBS5); experiment: PfCDPK4 kinase inhibitors, biochemical, TCAMS library (AID 1159588; cut-off not given, nearly all actives have IC50 up to about 0.91 µM); details: recombinant PfCDPK4, Kinase-Glo ATP depletion luminescence
# Chain of Calcium-dependent protein kinase 4 (Plasmodium falciparum (isolate 3D7)) (Q8IBS5 whole entry, looked up): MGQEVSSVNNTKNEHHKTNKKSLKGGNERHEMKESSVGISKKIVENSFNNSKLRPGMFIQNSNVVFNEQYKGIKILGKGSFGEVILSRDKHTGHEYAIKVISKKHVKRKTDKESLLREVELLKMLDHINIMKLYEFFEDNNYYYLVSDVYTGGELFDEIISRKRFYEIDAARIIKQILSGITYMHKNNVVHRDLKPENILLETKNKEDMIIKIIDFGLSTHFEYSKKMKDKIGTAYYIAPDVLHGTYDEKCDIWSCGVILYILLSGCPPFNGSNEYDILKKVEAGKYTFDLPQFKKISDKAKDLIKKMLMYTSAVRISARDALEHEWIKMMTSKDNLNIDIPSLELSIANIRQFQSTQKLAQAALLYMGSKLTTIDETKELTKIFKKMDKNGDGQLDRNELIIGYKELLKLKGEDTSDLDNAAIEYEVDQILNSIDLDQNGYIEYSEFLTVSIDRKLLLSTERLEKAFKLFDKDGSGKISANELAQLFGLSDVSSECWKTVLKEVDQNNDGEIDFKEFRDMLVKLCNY
# Chain of Calcium-dependent protein kinase 1 (Plasmodium falciparum (isolate 3D7)) (P62344 whole entry, looked up): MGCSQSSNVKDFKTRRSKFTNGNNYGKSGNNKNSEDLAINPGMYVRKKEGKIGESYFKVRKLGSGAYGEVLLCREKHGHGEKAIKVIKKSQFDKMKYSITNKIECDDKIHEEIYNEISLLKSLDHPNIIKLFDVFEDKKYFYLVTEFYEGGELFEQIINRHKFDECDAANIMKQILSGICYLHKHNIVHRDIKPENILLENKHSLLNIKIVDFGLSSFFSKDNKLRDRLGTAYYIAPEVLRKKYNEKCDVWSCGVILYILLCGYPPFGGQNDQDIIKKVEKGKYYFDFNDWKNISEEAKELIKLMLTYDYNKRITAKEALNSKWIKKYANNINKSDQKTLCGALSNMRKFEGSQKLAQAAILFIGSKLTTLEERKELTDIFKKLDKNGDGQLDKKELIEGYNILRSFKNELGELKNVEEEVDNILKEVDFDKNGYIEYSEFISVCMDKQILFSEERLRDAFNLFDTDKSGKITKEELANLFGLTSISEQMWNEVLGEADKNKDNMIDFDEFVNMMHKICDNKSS
# Chain of Protein kinase 7 (PK7), Plasmodium falciparum 3D7 (PF3D7_0213400) (Q7YTF7 1-343): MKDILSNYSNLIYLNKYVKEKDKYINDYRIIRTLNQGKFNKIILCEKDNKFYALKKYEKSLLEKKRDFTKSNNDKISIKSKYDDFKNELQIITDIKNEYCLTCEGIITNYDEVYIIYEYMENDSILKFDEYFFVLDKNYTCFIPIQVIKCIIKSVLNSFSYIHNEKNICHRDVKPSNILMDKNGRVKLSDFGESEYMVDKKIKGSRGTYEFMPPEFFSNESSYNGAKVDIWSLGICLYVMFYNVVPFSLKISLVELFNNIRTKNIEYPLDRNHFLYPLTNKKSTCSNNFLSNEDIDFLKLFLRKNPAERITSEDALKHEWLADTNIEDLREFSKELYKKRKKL
# Chain of Plasmodium falciparum protein kinase 6 (PK6, PF3D7_1337100) (Q8IDW1 1-305): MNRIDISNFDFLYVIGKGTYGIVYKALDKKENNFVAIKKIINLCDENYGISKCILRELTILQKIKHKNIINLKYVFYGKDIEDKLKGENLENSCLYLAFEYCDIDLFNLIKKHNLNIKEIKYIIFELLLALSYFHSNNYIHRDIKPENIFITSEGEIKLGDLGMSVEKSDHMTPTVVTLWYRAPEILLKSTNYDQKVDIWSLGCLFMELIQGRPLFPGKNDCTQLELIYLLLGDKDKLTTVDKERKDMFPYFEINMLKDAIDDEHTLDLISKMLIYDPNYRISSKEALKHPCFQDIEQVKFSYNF
# Chain of L-lactate dehydrogenase (Plasmodium falciparum (isolate CDC / Honduras)) (Q27743 whole entry, looked up): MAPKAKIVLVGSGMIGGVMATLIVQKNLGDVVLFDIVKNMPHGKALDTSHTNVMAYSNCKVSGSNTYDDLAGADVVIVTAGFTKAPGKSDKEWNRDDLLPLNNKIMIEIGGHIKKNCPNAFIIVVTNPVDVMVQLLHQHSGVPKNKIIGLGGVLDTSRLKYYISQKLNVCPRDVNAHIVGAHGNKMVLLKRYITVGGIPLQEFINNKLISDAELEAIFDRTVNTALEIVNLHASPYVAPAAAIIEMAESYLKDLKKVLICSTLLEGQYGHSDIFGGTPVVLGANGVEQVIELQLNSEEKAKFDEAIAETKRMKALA
SMILES,growth inhibition [1],inhibition [2],inhibition [3] [%],growth inhibition [4],outcome [5],outcome [6],outcome [7],outcome [8]
N=C(N)c1ccc(-c2cc(-c3cccc(C(=N)N)c3)on2)cc1,45%,7%,2,96% (active),inactive,inactive,inactive,inactive
O=C(/C=C/c1ccc(Cl)cc1)NCCCCCN1CCN(C(=O)Nc2ccc(Cl)c(C(F)(F)F)c2)CC1,5%,18%,8,94% (active),inactive,inactive,inactive,inactive
CCN1CCC(N(Cc2ccc(-c3ccc(C(F)(F)F)cc3)cc2)C(=O)Cn2c(CCc3cccc(F)c3F)cc(=O)c3ccccc32)C1 (stereo not given),84% (active),43%,3,93% (active),inactive,inactive,inactive,inactive
O=C(Nc1ccc(Cl)cc1)c1cccc(S(=O)(=O)NC2CCN(CC3CCCCC3)CC2)c1,11%,67% (active),0,92% (active),inactive,inactive,inactive,inactive
COc1ccc(-c2cccc(NC(=O)c3cccc(C#N)c3)c2)cc1CN(C)CCN(C)C,21%,-5%,3,99% (active),inactive,inactive,inactive,inactive
COc1ccc2nccc([C@@H](O)CN3CCC(NCc4cc5ccccc5s4)CC3)c2c1,53% (active),8%,3,97% (active),inactive,inactive,inactive,inactive
CC(C)(C)OC(=O)NCc1ccc(Nc2nnc(-c3ccc(OCC(=O)NC[C@@H]4CC[C@H]5C[C@@H]4C5(C)C)c([N+](=O)[O-])c3)o2)cc1,52% (active),29%,-3,94% (active),inactive,inactive,inactive,inactive
Fc1cc(Cl)ccc1Nc1ccnc2cc(-c3ccc(CN4CCCCC4)o3)ccc12,99% (active),16%,-1,100% (active),inactive,inactive,inactive,inactive
CN(CCCCNC(=O)/C=C/c1ccccc1)C1CC2(CCN(C(=O)OC(C)(C)C)CC2)c2ccccc21 (stereo not given),51% (active),11%,1,87% (active),inactive,inactive,inactive,inactive
O=C(/C=C/c1ccc(Cl)c(Cl)c1)NCCCCCN1CCC(C(=O)Nc2cccc(Cl)c2)CC1,-2%,48%,-3,100% (active),inactive,inactive,inactive,inactive
CCCNCc1ccc(-c2ccc(CN(CCOC)C(=O)CC3CCCC3=O)cc2)nc1 (stereo not given),9%,5%,3,93% (active),inactive,inactive,inactive,inactive
Cc1ccc(NC(=O)c2cccc(CN3CCCN(Cc4cccc(O)c4)CC3)c2)cc1C,31%,19%,1,95% (active),inactive,inactive,inactive,inactive
COc1ccc(N2C(=O)c3c(c4ccccc4n3C)C2c2ccccc2O)cc1 (stereo not given),91% (active),32%,3,96% (active),inactive,inactive,inactive,inactive
O=C(NC1CCCC1)c1ccc(N2CCC(NCc3cc4cc(Cl)ccc4[nH]3)CC2)cc1,-10%,21%,-2,91% (active),inactive,inactive,inactive,inactive
O=c1[nH]c(NCCCNCc2cc3c(Cl)cc(Cl)cc3[nH]2)nc2ccccc12,4%,10%,-3,91% (active),inactive,inactive,inactive,inactive
O=C(Nc1cccc(C(F)(F)F)c1)c1cccc(S(=O)(=O)NCC2CCCN(Cc3ccccc3)C2)c1 (stereo not given),3%,17%,2,94% (active),inactive,inactive,inactive,inactive
NC1=NC2(CCCCC2)N(OCCCCCCN2C(=O)c3ccccc3C2=O)C(N)=N1,16%,20%,1,98% (active),inactive,inactive,inactive,inactive
O=C(NCC1CN(Cc2ccc(N3CCCC3)o2)CCCO1)c1ccc2c(c1)OCO2 (stereo not given),70% (active),-3%,-1,83% (active),inactive,inactive,inactive,inactive
CC1(CCCCN2CCC(Oc3ccc(F)cc3F)CC2)C(=O)Nc2ccccc21 (stereo not given),6%,6%,-6,99% (active),inactive,inactive,inactive,inactive
COc1ccc(-c2nonc2NC(=O)c2cccc(C)c2)cc1OC,8%,24%,-1,97% (active),inactive,inactive,inactive,inactive
